In all, about 69,000 compounds went through this assay and about 8,600 (12%) showed an effect of 50% or more. The full list was thinned out, with strong results kept by preference.
System: Plasmodium berghei
Assay: Screen against P. berghei liver stage (PbLuc), transformed with Luciferase, at 10uM
Type: functional, HepG2
Conditions: tested at 10 uM

With CCc1nncn1CCNC(=O)N1CCCC(Cc2nccn2C)C1 (centres undefined) as the compound, how does the INHIBITION read?
The INHIBITION was 17.6%.

Which INHIBITION does the source give for CN1CCN(C)C(CNC(=O)N(C)Cc2ccccc2Cl)C1 (centres undefined) here?
Its INHIBITION is 17.1%.

How did the INHIBITION turn out when CN(Cc1cccs1)C1CCC[C@@H]2CN(C(N)=O)C[C@H]12 (some centres undefined) was run?
The INHIBITION was 39.3%.

How did the INHIBITION turn out when CNC(=O)[C@@H]1C[C@@H](N)CN1C(=O)CCSCc1ccc(F)cc1 was run?
Its INHIBITION is 9.63%.

Cc1nc(C)n(Cc2cccc(NC3CCN(C)C3=O)c2)n1 (centres undefined) was tested. Which INHIBITION did it give?
Its INHIBITION is -41.6%.

For O=C(CN1C(=O)c2ccccc2CS1(=O)=O)c1ccccc1, which INHIBITION is on record?
The INHIBITION was 74.2%.

For COc1cccc2c1OCC(NC(=O)NCCC(N)=O)C2 (centres undefined), which INHIBITION is on record?
Its INHIBITION is 15.1%.

How did the INHIBITION turn out when Cc1ccc(CN2CCCC3(CCN(Cc4ccc(C)o4)C3)C2)o1 (centres undefined) was run?
Its INHIBITION is 74.7%.

How did the INHIBITION turn out when NC(=O)c1ccc(C2CCCN2C(=O)Cn2nc3ccccc3n2)s1 (centres undefined) was run?
The INHIBITION was 19.4%.

With COc1ccc2c(c1)OC1(CCN(Cc3ccc(F)cc3)CC1)CC2=O as the compound, how does the INHIBITION read?
The INHIBITION was 51.6%.

How did the INHIBITION turn out when Cc1nc(CN2C(=O)CC[C@@H]3[C@H]2CCN3C2CCOCC2)cs1 was run?
Its INHIBITION is 50%.

How did the INHIBITION turn out when NS(=O)(=O)N1CCc2ccc(NC(=O)Cc3ccc(F)cc3)cc21 was run?
Its INHIBITION is 22.9%.

CC(=O)NCC1CCN(C(=O)c2c[nH]c3cc(Cl)ccc23)CC1 was tested. Which INHIBITION did it give?
Its INHIBITION is 35.3%.

Which INHIBITION does the source give for Cc1ncccc1NC(=O)[C@H]1C[C@@H]2CCN(Cc3nccs3)C[C@@H]2O1 here?
Its INHIBITION is 31.8%.

How did the INHIBITION turn out when CCN(CC)CCNC(=O)CCc1c(C)nn(-c2cccc(Cl)c2)c1C was run?
Its INHIBITION is 48%.

How did the INHIBITION turn out when O=S(=O)(CCCN1CCCC1Cn1cccn1)c1ccccc1 (centres undefined) was run?
Its INHIBITION is 24%.

How did the INHIBITION turn out when COc1ccc(CNC(C)c2cccc(Cl)c2)c(OC)c1OC (centres undefined) was run?
The INHIBITION was 44.3%.

For CC1=N[C@@]2(CC[C@@H]3CN(C(=O)NCc4cccc(F)c4)C[C@@H]32)C(=O)N1, which INHIBITION is on record?
Its INHIBITION is 75.4%.

How did the INHIBITION turn out when CCc1nc(C2CCCN(C(=O)c3cc(C(C)C)[nH]n3)C2)no1 (centres undefined) was run?
The INHIBITION was 21.6%.

With Cc1ccc2[nH]c(C3CCN(C)CC3)nc2c1 as the compound, how does the INHIBITION read?
The INHIBITION was -17.9%.

For O=C(NCCN1CCOCC1)c1cnc(Cc2ccc(F)cc2)s1, which INHIBITION is on record?
Its INHIBITION is 63.7%.

O=C(NCc1ccccn1)[C@@H]1CC[C@@H]2[C@@H](CCN2c2ncc(F)cn2)O1 was tested. Which INHIBITION did it give?
Its INHIBITION is 40.4%.

For c1cnn(C2CN(c3nc(-c4ccncc4)nc4c3CCC4)C2)c1, which INHIBITION is on record?
The INHIBITION was 53.6%.

How did the INHIBITION turn out when CSCCC(C)(O)CNS(=O)(=O)Cc1ccc(F)cc1 (centres undefined) was run?
Its INHIBITION is 44.9%.

For CCn1nc(C)cc1C(=O)N1CC[C@H](OC)[C@H]2CN(CC3CC3)C[C@H]21, which INHIBITION is on record?
The INHIBITION was -6.39%.

For Cc1nc(CN2CCN(c3ccc4nncn4n3)C(C)C2)oc1C (centres undefined), which INHIBITION is on record?
The INHIBITION was 7.27%.

CN(C(=O)CNC(=O)CC(C)(C)C)C1CCN(c2ccccn2)CC1 was tested. Which INHIBITION did it give?
Its INHIBITION is -11.5%.

For CN1CC(Oc2ccc(Cl)cc2)=NC(SCC(=O)c2ccccc2)=N1, which INHIBITION is on record?
Its INHIBITION is 12.9%.

With C=c1ncsc1=C1NN=C(C2CCCN2C(=O)Cn2cccn2)O1 (centres undefined) as the compound, how does the INHIBITION read?
Its INHIBITION is 19.24%.

With COc1ccccc1-c1ccc(C(=O)N2C[C@@H]3CC[C@H]2CN(C)C3)cc1 as the compound, how does the INHIBITION read?
Its INHIBITION is 58.3%.

CCOCCN1C[C@@H]2CCCO[C@@H]2[C@H](NC(=O)c2cnoc2C)C1 was tested. Which INHIBITION did it give?
Its INHIBITION is 32.1%.

How did the INHIBITION turn out when CCOc1ccc2c(c1)CN(Cc1nc3c(cnn3C)c(=O)[nH]1)CC2 was run?
The INHIBITION was 48.2%.

With CCC(C)(NCC(=O)Nc1nc(C)cs1)c1nc(C)cs1 (centres undefined) as the compound, how does the INHIBITION read?
Its INHIBITION is 12.2%.

For O=C(NCc1ccc(-n2cncn2)nc1)c1cc[nH]n1, which INHIBITION is on record?
The INHIBITION was 17.9%.

How did the INHIBITION turn out when COc1cc(C)nc(N2CCN(C(=O)COCC3CC3)CC2)n1 was run?
The INHIBITION was 23.295%.

Cc1nc2c(c(NC3CC3)n1)CCN(C(=O)C(C)(C)O)CC2 was tested. Which INHIBITION did it give?
Its INHIBITION is 20.5%.

How did the INHIBITION turn out when CSc1ccc(C(=O)N2CC(=O)N(Cc3cccs3)CC(O)C2)cc1 (centres undefined) was run?
The INHIBITION was 19.2%.

Which INHIBITION does the source give for O=C(C1CCCc2[nH]ncc21)N1CCCC2(C1)OCCO2 (centres undefined) here?
Its INHIBITION is 50.8%.

Which INHIBITION does the source give for CC(C)n1c(=O)c2sccc2n(CC(=O)Nc2cccc(Cl)c2)c1=O here?
Its INHIBITION is 19.3%.

How did the INHIBITION turn out when Cc1ccc(C(=O)Nc2c(C(=O)N(C)C)nn(C)c2C)cc1 was run?
The INHIBITION was -10.6%.

How did the INHIBITION turn out when O=C1CC(c2ccc(C(=O)O)cc2)c2cnn(Cc3ccco3)c2N1 (centres undefined) was run?
The INHIBITION was -8.04%.

CCOCc1ccccc1NC(=O)NC1CCN(c2ccccc2)C1 (centres undefined) was tested. Which INHIBITION did it give?
The INHIBITION was 36.2%.

How did the INHIBITION turn out when CN(C)C1CCN(C(=O)c2cc(-c3ccn(C)n3)n3ccccc23)CC1 was run?
The INHIBITION was 62.9%.

CC1c2ncc(CN3CCN(C)CC3)n2CCN1CC1CC1 (centres undefined) was tested. Which INHIBITION did it give?
Its INHIBITION is -10.4%.

For CCC1c2ccsc2CCN1C(=O)NCc1ccnc(N(C)C)c1 (centres undefined), which INHIBITION is on record?
The INHIBITION was -0.44%.

Cc1noc([C@H]2C[C@@H]3CCN(c4nnc(C)s4)C[C@H]3O2)n1 was tested. Which INHIBITION did it give?
Its INHIBITION is 39.5%.

With CS(=O)(=O)c1ccc(NCCC2CCCO2)c(S(C)(=O)=O)c1 (centres undefined) as the compound, how does the INHIBITION read?
Its INHIBITION is 15.2%.

How did the INHIBITION turn out when Cc1noc(C2(C)CCCN(C(=O)c3cnn(C)c3)C2)n1 (centres undefined) was run?
The INHIBITION was 24.4%.

For COc1ccc(N2CCN(C(=O)OC(C)(C)C)C(C(=O)O)C2)cc1 (centres undefined), which INHIBITION is on record?
Its INHIBITION is 2.55%.

With Cc1nc(CN(C)C2CCN(CCc3ccc4c(c3)CCO4)C2)no1 (centres undefined) as the compound, how does the INHIBITION read?
Its INHIBITION is -8.11%.

How did the INHIBITION turn out when CCn1cnnc1CNC(=O)c1cc(Cl)c(I)cc1OC was run?
Its INHIBITION is -7.31%.

CC(C)=CCN1C(=O)[C@@H]2CC[C@H]1CN(C(=O)CCc1n[nH]c(C)c1C)C2 was tested. Which INHIBITION did it give?
Its INHIBITION is 43.8%.

How did the INHIBITION turn out when c1cc(CN2CC[C@H]3O[C@@H](COCC4CCOCC4)CC[C@H]32)ccn1 was run?
The INHIBITION was 52%.

Which INHIBITION does the source give for O=C1CCC2(CCCN(Cc3nccs3)C2)N1CC1CC1 (centres undefined) here?
Its INHIBITION is 36.9%.
